Rab9 promoter act – activates the Rab9 promoter. Huh7 Rab9 promoter-luciferase reporter, luminescence, 24 h. Potency, µM (titrated, usually from 9.22 µM), for the others: at the top dose activation, negative = inhibition, actives largely listed as activators. 320,000 tested, 2.8% active; note: % of control where 0% means no effect; nearly all actives have a fitted effect of over 60% in size
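Using Huh7 cells stably transfected with Rab9 promoter–luciferase, compounds were incubated 24 h at 37 °C, 5% CO2; luciferase luminescence was read 10 min after reagent addition.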
ELG1 genotox – inducers of genotoxicity in HEK293T ELG1-luciferase cells; HEK293T ELG1-luciferase reporter, luminescence, 16 h; Potency, µM (top dose mostly 46 µM), inactives show top-dose activity change, positive = activation, actives largely listed as activators; 330,000 tested, 1.3% active; note: % of control where 0% means no effect; nearly all actives have a fitted effect of over 60% in size
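After overnight (16 hr) compound treatment at 37 °C, ELG1-luciferase HEK293T cells were lysed with ONE-Glo; luminescence quantified 30 min later at room temperature.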
ELG1 repair inh – blocks ELG1-dependent DNA repair in HEK293T cells | HEK293T ELG1-luciferase reporter, luminescence, 16 h; DNA damage induced by 5-fluorouridine | Potency, µM (highest dose often 46.1 µM), for inactives: at the top dose activity change, negative = inhibition, usual class: inhibitors | 330,000 tested, 2.3% active | AID 504467; note: % is set by controls: 0 for no effect and ±100 for the full control effect; nearly all actives have a fitted effect of over 55% in size
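Reporter activity after DNA damage by 5-fluorouridine is monitored. Compound-treated cells incubate 16 hr at 37 °C, then ONE-Glo is added for 30 min before luminescence reading.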
SMN2 splice up – SMN2 splice variant enhancement. Potency, µM (highest dose often 46.1 µM), for inactives: top-dose activity change, positive = activation, actives largely listed as activators. HEK293 SMN2-luciferase splicing reporter, luminescence, 30-36 h. 210,000 tested, 2.8% active; note: % of control where 0% means no effect; nearly all actives have a fitted effect of over 55% in size
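HEK293 cells carry an SMN2 […]–luciferase reporter in which exon 7 inclusion puts luciferase in frame. Cells were plated 10-12 h before compound addition, then incubated 30-36 h at 37C. ONE-Glo luminescence was read; sodium butyrate at 4.5 mM final served as control.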
NPC1 promoter act – activators of NPC1 promoter; Huh7 NPC1 promoter luciferase reporter, 24 h; Potency, µM (top dose mostly 9.22 µM), inactives show at the highest dose activation, hits mostly activators; 320,000 tested, 2.4% active; AID 485313; note: % of control where 0% means no effect; nearly all actives have a fitted effect of over 60% in size
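Cells: Huh7 expressing luciferase under the NPC1 promoter, 1500/well. Seeded 2 h, compound added, incubated 24 h at 37 °C. Luciferase reagent, 10 min ambient, then luminescence.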
FLuc modulator – inhibits or activates purified firefly luciferase, miR-21 counter-screen | P08659 | purified FLuc, Km substrates, luminescence inhibition | Potency, µM (series often up to 57.5 µM), without a hit: at the top dose activity change, negative = inhibition, most hits filed as inhibitors | 360,000 tested, 6.9% active;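 note: plate controls were vehicle for no effect and reference inhibitor for full effect; nearly all actives have a fitted effect of over 55% in size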
Target sequence (P08659 whole entry, looked up): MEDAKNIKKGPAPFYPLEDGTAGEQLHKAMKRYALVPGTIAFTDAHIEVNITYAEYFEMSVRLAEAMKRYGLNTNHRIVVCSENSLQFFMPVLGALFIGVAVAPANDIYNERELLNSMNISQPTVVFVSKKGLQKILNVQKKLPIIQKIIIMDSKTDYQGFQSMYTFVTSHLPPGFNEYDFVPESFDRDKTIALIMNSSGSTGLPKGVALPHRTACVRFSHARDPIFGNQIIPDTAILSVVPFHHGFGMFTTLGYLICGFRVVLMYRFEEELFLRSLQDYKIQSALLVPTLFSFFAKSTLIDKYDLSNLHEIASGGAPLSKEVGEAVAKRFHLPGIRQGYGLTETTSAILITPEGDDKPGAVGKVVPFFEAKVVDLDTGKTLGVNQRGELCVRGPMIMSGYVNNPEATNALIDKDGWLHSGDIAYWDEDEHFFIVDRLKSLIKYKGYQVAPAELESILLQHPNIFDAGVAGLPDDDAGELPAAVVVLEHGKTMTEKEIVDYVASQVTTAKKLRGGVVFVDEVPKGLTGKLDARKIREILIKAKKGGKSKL
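Purified P. pyralis luciferase (10nM final) with 10uM D-luciferin and 10uM ATP (Km levels) in 50mM Tris acetate pH 7.5, 10mM Mg acetate, 0.01% Tween-20, 0.05% BSA; qHTS 6-point titration, ~60 µM downward; luminescence read.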
Starred values were filed as active, the others as inactive; ? = inconclusive; . = no result shown; [ ] = another dose, or the depositor's remark. An excerpt weighted towards active compounds, which were near 9.4% of everything screened. Calls come from the whole dose curve; as a rule, active = well fitted curve in the direction sought with a large enough effect; inconclusive = small, poorly fitted or top-dose-only effect, or another doubt; inactive = no such curve, though single readings can be large; an effect the other way counts as inactive or inconclusive. Potency is the fitted concentration of half-maximal effect.

SMILES | Rab9 promoter act | ELG1 genotox | ELG1 repair inh | SMN2 splice up | NPC1 promoter act | FLuc modulator
COc1ccc(-c2nnc3c4ccccc4c(-c4ccccc4)nn23)cc1 | . | . | . | -2.5% | . | 0.2%
COc1ccc([N+](=O)[O-])cc1NCc1ccccc1 | -3.3% | ? | ? | 31.6µM* | -4.2% | 0.6%
COc1ccc(-n2c(C)n[nH]c2=O)cc1 | -3.3% | 1.6% | -13.2% | -6.2% | -1.4% | 6.3%
O=C1CC(Cc2ccccc2)C(=O)N1c1ncccn1 (centres undefined) | ? | 14.6µM* | ? | . | 2.24µM* | 15.1µM*
S=C(NCCc1ccccc1)NN=C1CCCCCC1 | ? | ? | ? | 12.6µM* | ? | 16.9µM*
Cc1cc(C)nc(Nc2ccc(N3CCOCC3)cc2)n1 | 10.4% | 11.6% | 3.3% | -2.6% | 16.6% | ?
O=C(NCCC1=CCCCC1)c1ccc(Cl)cc1 | 0.282µM* | ? | ? | . | 0.316µM* | 1.35µM*
CC(=O)c1sc(Nc2nc3cc4c(cc3s2)OCO4)nc1C | 2µM* | ? | ? | 11.2µM* | 3.55µM* | 3.79µM*
COc1ccccc1N1CCN(C(=O)c2cc(-c3ccc(C)c(F)c3)on2)CC1 | . | . | . | . | . | -15.6%
CCCC(=O)OCc1cnc(C)c2oc(=O)c(C(=O)Nc3ccc(F)cc3C)cc12 | . | . | . | . | . | -1.1%
O=C(Nc1ccc(F)cc1)Nc1nnc(-c2ccco2)s1 | 2.82µM* | 19.8% | ? | 19.0% | ? | -18.7%
CCN(CC)S(=O)(=O)c1ccc(O)c(NC(=O)c2cc(-c3cc(OC)c(OC)c(OC)c3)nc3ccccc23)c1 | 0.3% | -28.9% | 16.4µM* | . | -3.6% | -6.6%
Cc1cccc(NC(=O)c2sc3nc4n(c(=O)c3c2C)N=C(c2ccc(F)cc2)CS4)c1C | . | . | . | . | . | -1.9%
N#Cc1c(N)nc(SCc2ccncc2)c(C#N)c1-c1cccs1 | -18.3% | -17.4% | 5.17µM* | -46.2% | -7.1% | -7.4%
Cc1ccc(-n2[nH]c(C)c(C=Nc3ccc(S(=O)(=O)Nc4nccs4)cc3)c2=O)cc1C | -0.5% | 9.4% | ? | 28.0% | -1.4% | 19µM*
CCCNC(=O)Nc1nc(CC(=O)OCC)cs1 | -0.6% | 0.5% | 9.5% | -1.0% | -4.4% | -3.8%
CC(NC(=O)c1sc2ccccc2c1Cl)C1CCCO1 (centres undefined) | ? | ? | ? | 11.2µM* | ? | 9.53µM*
COC(=O)Cc1ccc(NC(=S)Nc2ccccn2)cc1 | ? | 3.3% | ? | . | 14.4% | 21.3µM*
C=CCNC(=S)NC(=O)c1ccc(C)c(Br)c1 | ? | ? | ? | 14.1µM* | 20.0% | 16.9µM*
CCC(=O)N1CCCc2cc(S(=O)(=O)N3CCC(C(=O)Nc4ccccc4CC)CC3)ccc21 | . | . | . | . | . | -6.5%
CC(C)(C)OC(=O)NCCCC[C@@H](C(=O)NCCCCCCCCCCC(=O)N1CCN(C(=O)OC(C)(C)C)CC1)n1cc(CCO)nn1 | -0.5% | -12.7% | ? | . | -5.4% | 1.6%
CCCn1cc(S(=O)(=O)c2ccc(C)c(C)c2)c(=O)c2cc(F)c(N3CCC(C)CC3)cc21 | . | . | . | . | . | -5.3%
CCOC(=O)Cc1csc(NC(=O)c2ccc(OC)c(OC)c2)n1 | 5.4% | -10.2% | -4.8% | -20.0% | 4.3% | ?
COc1cccc(CNC(=O)C(C)n2ncn3cccc3c2=O)c1OC (centres undefined) | . | . | . | . | . | 6.01µM*
O=C1CCCCC1Sc1nnc(Nc2ccccc2)s1 (centres undefined) | 3.16µM* | ? | ? | 10µM* | 2.51µM* | 19µM*
SMILES | Rab9 promoter act | ELG1 genotox | ELG1 repair inh | SMN2 splice up | NPC1 promoter act | FLuc modulator
COc1ccc(NC(=O)N2CCc3c([nH]c4ccc(OC)cc34)C2c2ccc(OC)cc2)cc1 (centres undefined) | . | . | . | . | . | 0.8%
COc1ccc(OC)c(CNC(=O)CCc2c(C)nc3c(c2C)c(=O)n(C)c(=O)n3C)c1 | . | . | . | 9.6% | . | 0.9%
CCSc1cc(C)nc2c(-c3ccc(Cl)cc3)c(C)nn12 | -1.5% | 0.5% | 9.2% | -12.5% | -2.7% | -0.6%
O=C(CSc1ccccc1)Nc1ccc2c(c1)OCCO2 | 0.631µM* | 1.64µM* | ? | . | 0.891µM* | 2.39µM*
Fc1ccccc1-c1nnc2ccc3ccccc3n12 | -1.0% | -1.7% | 4.1% | . | 4.8% | -15.4%
O=C1c2ccccc2NC(c2ccc(-c3ccc(F)cc3)o2)N1O (centres undefined) | 2.3% | ? | ? | . | 2.82µM* | ?
Cc1ccc(-c2[nH]ncc2/C=N/n2c(COc3ccccc3C)nc3ccccc3c2=O)cc1 | -4.2% | -4.4% | 2.59µM* | ? | -3.5% | 2.3%
O=C(N/N=C/c1cccc([N+](=O)[O-])c1)c1cc(-c2ccccc2)nc2ccccc12 | 0.5% | 4.7% | -24.9% | -2.5%[1.84 µM] | -2.8% | 2.0%
CCn1c(Cn2nnc(-c3ccccc3)n2)nnc1SCC(=O)Nc1ccc(N(C)C)cc1 | -7.7% | -1.3% | -6.9% | . | -0.7% | 2.7%
CC(C)(C)n1ncc2c(=O)n(CC(=O)c3ccccc3)cnc21 | 4.47µM* | 15.1% | ? | 12.6µM* | ? | 23.9µM*
COc1cc(/C=N/NC(=O)COc2ccc(C)cc2)ccc1OC(=O)c1cccs1 | 1.6% | 10.8% | ? | -14.9%[1.84 µM] | -2.1% | 10.7µM*
COc1ccc(C(=O)N2CCN(c3nc4c(OC)cccc4s3)CC2)cc1OC | . | . | . | . | . | -5.9%
CCN(c1cc(C)cc(C)c1)S(=O)(=O)c1nnc(NC(=O)c2ccccc2C)s1 | . | . | . | . | . | 2.5%
Cc1cc(C)cc(NC(=O)CSc2nc3c([nH]c4ccccc43)c(=O)n2-c2ccc(F)cc2)c1 | . | . | . | . | . | 1.3%
COc1ccc(/C=N/NC(=O)c2cccnc2)cc1CN1CCN(c2ccc(F)cc2)CC1 | -2.6% | -6.1% | ? | -6.0% | -1.5% | -6.7%
